Results published in article PMC13541613, “GHT-SELEX demonstrates unexpectedly high intrinsic sequence specificity and complex DNA binding of many human transcription factors”.

What was measured:
ZNF721 full-length = ZNF721 full-length (Homo sapiens, UniProt Q8TF20-2 1-923); assay: HT-SELEX; 20 mM HEPES pH 7, 140 mM KCl, 5 mM NaCl, 1 mM K2HPO4, 2 mM MgSO4, 100 uM EGTA, ZnSO4, 0.1% Tween20; room temperature, 1 h; high values mean tight binding; conditions: protein: ivt; tags: eGFP (N-terminal); dsDNA, one strand shown
In short: (§1)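 The binding signal is a relative k-mer count in selected reads, and higher values mean tighter binding. To obtain these reads, bead-bound tagged transcription factor (full-length or DNA-binding-domain fragment, produced in HEK293 lysate or cell-free extract) was mixed with a randomized 40-base DNA library for 1 h at room temperature in low-stringency HEPES/KCl buffer with Tween20. Bound DNA was recovered by washing and heat elution, PCR-amplified through successive cycles and sequenced on Illumina (~3 million 60 bp reads per sample).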

ZNF721 DBD2 = ZNF721 DBD2 (Homo sapiens, UniProt Q8TF20-2 395-923); assay: as above; conditions: protein: ivt; tags: eGFP (N-terminal); dsDNA, one strand shown
In short: as §1

ZNF721 DBD2, sequence (Q8TF20 383-911): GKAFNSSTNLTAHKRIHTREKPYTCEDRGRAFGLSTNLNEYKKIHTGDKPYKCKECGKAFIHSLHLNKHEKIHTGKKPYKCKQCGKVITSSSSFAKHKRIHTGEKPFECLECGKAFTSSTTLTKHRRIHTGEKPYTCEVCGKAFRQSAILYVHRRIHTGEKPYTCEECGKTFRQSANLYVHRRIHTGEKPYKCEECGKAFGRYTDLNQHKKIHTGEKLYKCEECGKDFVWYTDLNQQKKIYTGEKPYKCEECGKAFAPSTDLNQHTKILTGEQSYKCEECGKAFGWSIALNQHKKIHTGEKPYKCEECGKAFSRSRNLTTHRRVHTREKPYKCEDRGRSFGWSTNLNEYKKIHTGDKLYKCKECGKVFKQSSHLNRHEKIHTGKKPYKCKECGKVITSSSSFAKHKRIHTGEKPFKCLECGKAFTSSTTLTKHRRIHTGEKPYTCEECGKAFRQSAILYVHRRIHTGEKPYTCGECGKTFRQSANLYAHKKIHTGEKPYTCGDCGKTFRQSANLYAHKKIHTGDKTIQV
ZNF721 full-length, sequence (Q8TF20 other isoform, or with tags, fused parts or gaps): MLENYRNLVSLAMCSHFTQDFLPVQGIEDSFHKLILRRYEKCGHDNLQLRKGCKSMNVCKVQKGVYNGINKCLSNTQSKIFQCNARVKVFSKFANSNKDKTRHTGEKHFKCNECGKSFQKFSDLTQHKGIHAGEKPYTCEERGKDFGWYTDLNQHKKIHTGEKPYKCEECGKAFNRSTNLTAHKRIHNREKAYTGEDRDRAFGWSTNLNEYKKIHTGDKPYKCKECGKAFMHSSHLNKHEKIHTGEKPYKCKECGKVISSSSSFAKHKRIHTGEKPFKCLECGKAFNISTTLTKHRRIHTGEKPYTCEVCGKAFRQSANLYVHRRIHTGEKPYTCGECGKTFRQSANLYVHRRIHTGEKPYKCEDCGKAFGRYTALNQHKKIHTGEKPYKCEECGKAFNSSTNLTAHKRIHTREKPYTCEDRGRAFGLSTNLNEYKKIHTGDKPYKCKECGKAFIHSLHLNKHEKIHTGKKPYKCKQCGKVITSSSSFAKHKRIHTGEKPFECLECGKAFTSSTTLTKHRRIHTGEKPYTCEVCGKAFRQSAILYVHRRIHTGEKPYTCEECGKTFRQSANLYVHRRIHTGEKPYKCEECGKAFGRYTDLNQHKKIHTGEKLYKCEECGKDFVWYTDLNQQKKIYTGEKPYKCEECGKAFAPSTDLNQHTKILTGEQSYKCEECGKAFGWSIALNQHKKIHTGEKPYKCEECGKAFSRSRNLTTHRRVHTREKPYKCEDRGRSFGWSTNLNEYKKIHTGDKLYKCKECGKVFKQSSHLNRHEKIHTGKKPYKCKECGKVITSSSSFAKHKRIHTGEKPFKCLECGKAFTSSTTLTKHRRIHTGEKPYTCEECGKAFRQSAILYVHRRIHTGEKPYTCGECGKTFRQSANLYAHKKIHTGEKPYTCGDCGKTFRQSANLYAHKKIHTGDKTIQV

Sequence	binding signal (ZNF721 full-length) [relative 10-mer count]	binding signal (ZNF721 DBD2) [relative 10-mer count]
AAAAACAGGG	0.283	0.337
ATAAAAACAG	0.11	0.148
ACAGTGTTTC	0.14	0.272
AAAAACTAGC	0.103	0.135
AACAAAGCAG	0.243	0.29
CAAAGCAGCA	0.112	0.132
AGAAAAACAG	0.178	0.208
CACAAAACAG	0.147	0.156
AAAACAGCGC	0.17	0.225
AACAAAACAG	0.206	0.223
AACAAACAGC	0.119	0.0709
AACAGTGTTG	0.127	0.327
AAAAACAGAG	0.212	0.213
ACAGTGTCTC	0.106	0.236
AAAACAGCGG	0.134	0.189
AAACAGGGTT	0.271	0.368
AACAGAGTAC	0.127	0.166
AAACGAACAG	0.126	0.0771
AAAAGCAGGG	0.207	0.218
AACAGTGTAT	0.129	0.199
CCCTGTTTTC	0.162	0.186
CAGTGTTACC	0.128	0.259
CAGCATATCC	0.162	0.216
AACAGCATAC	0.51	0.709
ACAGCATACC	0.516	0.692
AAAAGCAGTG	0.383	0.397
AAAAAACAGC	1	0.902

Sequence	binding signal (ZNF721 full-length) [relative 10-mer count]	binding signal (ZNF721 DBD2) [relative 10-mer count]
ACAAAACAGC	0.249	0.272
AGAGTACCCA	0.112	0.123
ACAGGGTATC	0.137	0.2
ACTGTTTTTC	0.135	0.17
ATGCTGTTTC	0.143	0.178
AAAACAGCAC	0.279	0.306
CAGTGTTTCC	0.252	0.641
AAACAGGGGT	0.106	0.153
AAAAAAACAG	0.967	0.753
ATAAAACAGC	0.158	0.214
AAAACAGCAG	0.243	0.264
ACAGTGTATC	0.137	0.202
AAAAAACAGG	0.278	0.289
CAGCGTTTCC	0.342	0.861
AAAACAGCGT	0.759	0.975
AGCAGTGTTG	0.13	0.223
CAAAGCAGCG	0.114	0.158
CAGCGTTGCC	0.143	0.423
AAAAACAGGA	0.104	0.113
AAACAAACAG	0.143	0.0858
AAGCAGTGTA	0.142	0.18
GAAACGCTGC	0.102	0.169
AAAACAGGAT	0.12	0.133
GAAAACAGCA	0.299	0.388
AAACGCTGTT	0.236	0.44
AAACAGGATA	0.111	0.121
CGCTGTTTTA	0.126	0.174

Sequence	binding signal (ZNF721 full-length) [relative 10-mer count]	binding signal (ZNF721 DBD2) [relative 10-mer count]
AACCCTGCTT	0.197	0.258
CAGTGTATCC	0.208	0.401
AACAGCATGC	0.113	0.163
GCTGTTTTTA	0.135	0.204
ACAGCATATC	0.126	0.174
AAAACAGCAT	0.921	1
ACGCTGTTTC	0.13	0.199
AACAGCATCC	0.117	0.1
CAAAGCAGTG	0.119	0.198
AAAGCAGTGT	0.513	0.632
AAAAACAGCA	0.778	0.785
AAACAGCGTT	0.388	0.648
AAAAACAGTG	0.406	0.517
AACAGCGTAT	0.225	0.366
GAAACACTGC	0.118	0.188
CAGGGTATCC	0.221	0.431
ACAGCGTATC	0.232	0.371
AAAACAGAGT	0.236	0.279
CAAAACAGCG	0.142	0.176
AAACAGTGTC	0.116	0.209
AACAGCGTAC	0.19	0.275
CAGGGTTGCC	0.155	0.49
CGAAAAACAG	0.174	0.222
ACAAAAACAG	0.13	0.173
AAAACAGTAC	0.126	0.166
AATAAAACAG	0.132	0.168
